MPTP inh – mitochondrial permeability transition pore inhibitors, primary screen, biochemical, isolated mouse mitochondria, absorbance; Ca2+ swelling absorbance, 30 min; inhibition, % at 10 µM; actives 1.4% (n = 360,000);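 active means inhibition of 50% or more, scaled per plate between neutral and stimulator controls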
CSC inhib – cancer stem cell viability inhibitors, primary screen, luminescence; cancer stem cell-like cells viability; inhibition, % at 7.5 µM; actives 1.1% (n = 300,000); AID 2717, 2010; in the data active means inhibition above about 75%; tested in HMLE shEcad cells
Mdm2-MdmX inh – inhibitors of human Mdm2-MdmX association, primary screen, cell-based, luminescence, split luciferase, SaOS-2, uHTS. Protein Mdm4 (Homo sapiens) + E3 ubiquitin-protein ligase Mdm2 (Homo sapiens), …. SaOS-2 split-luciferase Mdm2/MdmX complementation. inhibition, % at 8 µM. actives 3% (n = 330,000). AID 485346, 2010;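 active means inhibition of at least 50% at 8 µM in the primary screen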
Target sequence (O15151 whole entry, looked up): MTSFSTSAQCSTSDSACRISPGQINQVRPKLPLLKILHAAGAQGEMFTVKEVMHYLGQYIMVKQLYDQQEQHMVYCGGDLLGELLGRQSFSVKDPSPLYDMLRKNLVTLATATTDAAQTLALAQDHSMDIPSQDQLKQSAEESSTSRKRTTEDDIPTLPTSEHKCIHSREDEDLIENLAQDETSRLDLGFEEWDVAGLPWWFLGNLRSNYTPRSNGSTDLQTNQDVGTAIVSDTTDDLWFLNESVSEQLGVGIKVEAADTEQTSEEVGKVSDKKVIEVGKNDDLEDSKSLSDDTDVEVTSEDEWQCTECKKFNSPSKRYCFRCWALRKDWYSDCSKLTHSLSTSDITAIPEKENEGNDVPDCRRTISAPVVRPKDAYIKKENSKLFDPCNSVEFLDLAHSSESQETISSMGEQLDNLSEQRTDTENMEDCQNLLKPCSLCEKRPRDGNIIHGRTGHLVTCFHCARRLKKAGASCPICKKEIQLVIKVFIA
Target sequence (Q00987 whole entry, looked up): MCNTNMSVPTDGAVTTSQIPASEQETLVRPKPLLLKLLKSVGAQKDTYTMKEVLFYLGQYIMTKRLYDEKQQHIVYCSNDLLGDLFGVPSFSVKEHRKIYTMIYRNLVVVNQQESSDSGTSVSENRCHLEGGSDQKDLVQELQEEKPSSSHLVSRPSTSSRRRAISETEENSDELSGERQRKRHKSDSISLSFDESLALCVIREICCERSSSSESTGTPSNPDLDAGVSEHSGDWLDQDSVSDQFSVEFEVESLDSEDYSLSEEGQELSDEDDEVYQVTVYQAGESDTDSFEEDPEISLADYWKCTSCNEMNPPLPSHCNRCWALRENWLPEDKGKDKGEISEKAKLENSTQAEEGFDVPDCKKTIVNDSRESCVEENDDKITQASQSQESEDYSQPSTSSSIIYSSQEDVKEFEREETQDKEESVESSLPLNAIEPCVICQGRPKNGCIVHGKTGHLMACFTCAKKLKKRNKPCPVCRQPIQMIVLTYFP
NR3A LBD binder – binders of NR3A ligand-binding domain, primary screen, biophysical, differential scanning fluorimetry, uHTS | Glutamate receptor ionotropic, NMDA 3A (GRIN3A) ligand-binding domain | Tm shift relative to glycine control, % at 25 µM | actives 2.5% (n = 340,000) | NR3A LBD differential scanning fluorimetry, Tm shift; 0% = protein alone, 100% = glycine-bound protein;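 active means melting temperature shift of at least 10% of the positive control shift, at one fixed dose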
Beta cell apopt – inhibitors of cytokine-induced beta cell apoptosis, primary screen, luminescence; INS-1E cytokine-induced death, ATP luminescence, 48 h; percent of positive-control rescue, neutral wells zero; protection from apoptosis, % (no concentration beside the values); actives 0.8% (n = 300,000);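 active means Every replicate reaches about 75%, or at least half do and their mean reaches it too, limit read from the data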;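 further: higher means more ATP so stronger rescue from cytokine killing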
SKKanGAS inh – S. pyogenes SKKanGAS growth inhibitors in kanamycin, primary screen, streptokinase expression inhibitor project, SKKanGAS strain, BacTiter-Glo luminescence | 6 h | inhibition, % at 7.5 µM | actives 1.3% (n = 300,000) | AID 1662, 2009;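 active means mean replicate score, as percent of positive control median, at least 50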;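 further: strain carries kanamycin resistance gene driven by streptokinase promoter and grows in 40 µg/ml kanamycin; loss of luminescence reflects streptokinase promoter inhibition or plain growth inhibition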
Numbers stand for hits. Most compounds without a hit are left out; they make up all but 6.9% or so of the library.

How did CCSc1cc(N2CCCC2)nc(-c2ccc(C)cc2)n1 do in these assays?
MPTP inh: inactive; CSC inhib: inactive; Mdm2-MdmX inh: inactive; NR3A LBD binder: 15; Beta cell apopt: inactive; SKKanGAS inh: inactive

What do the screens show for `Cc1cc(C(=O)NNC(=S)NCc2ccco2)n(C)n1`?
MPTP inh: inactive; CSC inhib: inactive; Mdm2-MdmX inh: inactive; NR3A LBD binder: inactive; SKKanGAS inh: inactive

How did Cc1ccc(S[C@@H](CCN2CC[C@H](C(C)(C)C)CCC2=O)c2ccccc2)cc1 do in these assays?
MPTP inh: inactive; CSC inhib: 108.2; Mdm2-MdmX inh: inactive; NR3A LBD binder: inactive; Beta cell apopt: inactive; SKKanGAS inh: 75.8

What do the screens show for `Cc1ccc(OCC(=O)N/N=C\c2cccn2C)c([N+](=O)[O-])c1`?
MPTP inh: inactive; CSC inhib: inactive; Mdm2-MdmX inh: inactive; NR3A LBD binder: inactive; Beta cell apopt: inactive; SKKanGAS inh: inactive

Results for COc1ccc2cc(-c3csc(-c4cccnc4)n3)ccc2c1 ?
MPTP inh: inactive; CSC inhib: inactive; Mdm2-MdmX inh: inactive; NR3A LBD binder: 26; Beta cell apopt: inactive; SKKanGAS inh: inactive

How did Cc1csc(CNc2ncnc3ccc(-c4cccnc4)cc23)c1 do in these assays?
MPTP inh: inactive; Mdm2-MdmX inh: inactive; NR3A LBD binder: inactive; Beta cell apopt: inactive

Results for COc1ccc(NC(=O)Nc2ccc(OCc3ccccc3)cc2)cn1 ?
MPTP inh: inactive; CSC inhib: inactive; NR3A LBD binder: 29.0; Beta cell apopt: inactive; SKKanGAS inh: inactive

How did Cn1c(N)c(C(=O)COC(=O)Cc2ccc(Cl)cc2)c(=O)n(C)c1=O do in these assays?
MPTP inh: inactive; Mdm2-MdmX inh: inactive; NR3A LBD binder: inactive

What do the screens show for `COc1cc(NCCCn2ccc(NC(=O)OCc3ccccc3)nc2=O)cc(OC)c1OC`?
MPTP inh: inactive; NR3A LBD binder: 16.8

What do the screens show for `CCCCNC(=O)CSc1nc2cc(OC)c(OC)cc2c(=O)n1Cc1ccc(OC)cc1`?
MPTP inh: inactive; CSC inhib: inactive; Mdm2-MdmX inh: inactive; NR3A LBD binder: inactive; Beta cell apopt: inactive; SKKanGAS inh: inactive

What do the screens show for `CCCCCN(C(=O)CCC(=O)OC(C)C(=O)c1ccc(Cl)cc1)c1c(N)n(CCCC)c(=O)[nH]c1=O` (configuration not stated)?
MPTP inh: inactive; CSC inhib: inactive; Mdm2-MdmX inh: inactive; NR3A LBD binder: inactive; Beta cell apopt: inactive; SKKanGAS inh: inactive

What do the screens show for `O=C(CN1C(=O)NC2(CCc3ccccc32)C1=O)Nc1ccccc1C(F)(F)F` (configuration not stated)?
MPTP inh: inactive; Mdm2-MdmX inh: inactive; NR3A LBD binder: inactive; Beta cell apopt: inactive

What do the screens show for `COc1ccc(N2CC(C(=O)NCCc3ccc(Cl)cc3)CC2=O)cc1` (configuration not stated)?
MPTP inh: inactive; CSC inhib: inactive; Mdm2-MdmX inh: inactive; NR3A LBD binder: inactive; Beta cell apopt: inactive; SKKanGAS inh: inactive

How did C=CCn1c(C)cc(C(=O)COC(=O)CNC(=O)c2ccccc2)c1C do in these assays?
MPTP inh: inactive; CSC inhib: inactive; Mdm2-MdmX inh: inactive; NR3A LBD binder: 13; Beta cell apopt: inactive; SKKanGAS inh: inactive

How did CN(C)c1ccc(C=Cc2nccc3ccccc23)cc1 do in these assays?
MPTP inh: inactive

How did COc1ccc(C(=O)N/N=C/c2ccc(OC)c(COc3ccc(F)cc3F)c2)cc1 do in these assays?
MPTP inh: inactive; CSC inhib: inactive; Mdm2-MdmX inh: inactive; NR3A LBD binder: 15; Beta cell apopt: inactive; SKKanGAS inh: inactive

How did COc1cccc(NC(=O)c2ccc(OC(F)(F)F)cc2)c1 do in these assays?
MPTP inh: inactive; CSC inhib: inactive; Mdm2-MdmX inh: inactive; NR3A LBD binder: inactive; Beta cell apopt: inactive; SKKanGAS inh: inactive

What do the screens show for `CCOc1ccc(/C=N/NC(=O)c2[nH]ncc2Br)c(O)c1`?
MPTP inh: inactive; CSC inhib: 87.0; Mdm2-MdmX inh: inactive; NR3A LBD binder: 26.7; Beta cell apopt: 77.0; SKKanGAS inh: inactive

What do the screens show for `COc1ccc(CNC(=O)Cc2csc(NC(=O)Nc3ccccc3OC)n2)cc1`?
MPTP inh: inactive; Mdm2-MdmX inh: inactive; NR3A LBD binder: inactive; Beta cell apopt: inactive; SKKanGAS inh: 55.1

What do the screens show for `CCOC(=O)Cn1nc(C)c(NC(=O)c2ccc(Br)o2)c1C`?
MPTP inh: inactive; Mdm2-MdmX inh: inactive; NR3A LBD binder: inactive; Beta cell apopt: inactive; SKKanGAS inh: inactive

How did Cc1ncc(CO)c(/C=N/NC(=O)c2ccc(Br)cc2)c1O do in these assays?
CSC inhib: inactive; Mdm2-MdmX inh: inactive; Beta cell apopt: inactive; SKKanGAS inh: inactive

What do the screens show for `CC(C)C[C@@H]1NC(=O)[C@H](C(C)C)NC(=O)c2cc([N+](=O)[O-])cc(I)c2OCC[C@@H](C(N)=O)NC1=O`?
MPTP inh: inactive; CSC inhib: inactive; Mdm2-MdmX inh: inactive; NR3A LBD binder: inactive; Beta cell apopt: inactive

How did CCn1c(SCCN2CCCCC2)nc2c1c(=O)n(C)c(=O)n2C do in these assays?
MPTP inh: inactive; NR3A LBD binder: inactive

Results for O=[N+]([O-])c1ccc(/C=N/n2c(CO)nc3ccccc32)s1 ?
MPTP inh: inactive; CSC inhib: inactive; Mdm2-MdmX inh: inactive; NR3A LBD binder: inactive; Beta cell apopt: 81; SKKanGAS inh: inactive

How did C[C@H](O)[C@@H]1CN2CCc3c([nH]c4ccc(-c5ccc6c(c5)OCO6)cc34)[C@@H]2C[C@@H]1N(C)C(=O)NC1CCCCC1 do in these assays?
MPTP inh: inactive

Results for Cc1ccc(C(=O)Nc2nc(-c3ccccc3)c(-c3ccccc3)o2)cc1 ?
MPTP inh: inactive; Mdm2-MdmX inh: inactive; NR3A LBD binder: inactive; Beta cell apopt: inactive; SKKanGAS inh: 113

What do the screens show for `CN(CC(=O)NCC1CCCCC1)CC(=O)Nc1ccc(F)cc1`?
MPTP inh: inactive; Mdm2-MdmX inh: inactive; NR3A LBD binder: inactive; Beta cell apopt: inactive

What do the screens show for `CCCCCCCCCCOC(=O)C[N+](C)(C)C/C=C(/C)Cl`?
MPTP inh: inactive; CSC inhib: inactive; Mdm2-MdmX inh: inactive; NR3A LBD binder: inactive; Beta cell apopt: 113.4; SKKanGAS inh: inactive

How did Nc1nc(CSC(=S)N2CCN(c3ccccc3)CC2)nc(Nc2ccc(F)cc2)n1 do in these assays?
MPTP inh: inactive; Mdm2-MdmX inh: inactive; NR3A LBD binder: 25.2; Beta cell apopt: inactive; SKKanGAS inh: inactive

Results for COc1ccc(C(=O)NCCS(=O)(=O)N(C)C2CCCCC2)cc1 ?
MPTP inh: inactive; CSC inhib: inactive; Mdm2-MdmX inh: inactive; NR3A LBD binder: inactive; Beta cell apopt: inactive; SKKanGAS inh: inactive

What do the screens show for `CCc1ccc(S(=O)(=O)Nc2cc(SCC(=O)O)c(O)c3ccccc23)cc1`?
MPTP inh: inactive; CSC inhib: 114.4; Mdm2-MdmX inh: inactive; NR3A LBD binder: inactive; Beta cell apopt: inactive; SKKanGAS inh: inactive

High-throughput results: PubChem BioAssay, several laboratories
